In all, about 340,000 compounds went through this assay and about 2,000 (0.59%) were called active. This excerpt belongs to a sample that is enriched for actives. Unmarked numbers belong to inactive results. No stated cut-off is given here; in the data, active means activation mostly above about 9.5% (no sharp cut-off); inactive means mostly below about 7.6%.
Target: 5-hydroxytryptamine receptor 5A (Homo sapiens) (UniProt P47898)
Test: HTR5A agonists in luminescence cell assay, primary screen, counter-screen for OPRM1-OPRD1 heterodimer agonist project, full-deck HTS (AID 504692);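 further: 0% = cells with vehicle only and 100% = reference agonist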
Settings: cell-based, at 9.3 µM, active compounds read high

Chain of 5-hydroxytryptamine receptor 5A (Homo sapiens) (P47898 whole entry, looked up): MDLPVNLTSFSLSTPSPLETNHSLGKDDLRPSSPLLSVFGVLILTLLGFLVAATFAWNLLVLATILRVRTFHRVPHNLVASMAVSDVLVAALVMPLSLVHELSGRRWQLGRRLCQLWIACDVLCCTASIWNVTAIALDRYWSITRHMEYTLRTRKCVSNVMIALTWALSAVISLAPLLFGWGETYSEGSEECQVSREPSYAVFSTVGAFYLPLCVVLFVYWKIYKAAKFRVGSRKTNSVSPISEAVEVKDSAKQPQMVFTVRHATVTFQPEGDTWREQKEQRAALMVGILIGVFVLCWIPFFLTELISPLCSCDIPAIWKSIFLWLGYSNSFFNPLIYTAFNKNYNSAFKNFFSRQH

Compound | activation
N=c1c2c3c(sc2ncn1CCCN1CCOCC1)CCCCC3 | 6.44%
C/C(=N\NC(=O)CSc1nc2ccccc2c(=O)n1-c1ccccc1C)c1cccs1 | 9.42%
O=C(O)c1ccc2c(=O)n3c(nc2c1)/C(=C/c1ccc(OC(F)F)cc1OC(F)F)CC3 | -1.8%
CCc1ccc(C(=O)NC(=S)Nc2ccccc2N2CCOCC2)cc1 | -3.97%
Cc1ccc2[nH]cc(CCCN3C(=O)c4ccccc4C3=O)c2c1 | -1.1%
Cn1nc(C(C)(C)C)c([N+](=O)[O-])c1C(N)=O | -3.65%
O=S(=O)(NCCCCCCNS(=O)(=O)c1c(F)cccc1F)c1ccc2c(c1)OCCO2 | 2.32%
Cc1ccc(C(=O)O/N=C(\N)c2ccccn2)cc1Cl | 4.33%
CCNC(=S)N1CCC(c2nc3cc(C)c(C)cc3[nH]2)CC1 | 0.03%
O=C(Nc1ccc2c(c1)OCO2)C1CC1(Cl)Cl (configuration not stated) | 12.7%
CC(C)CNC(=O)c1cc(-c2ccc(Br)cc2)on1 | 5.27%
CCC(C)OC(=O)C(C)Oc1ccc(-c2ccccc2)cc1 (configuration not stated) | 3.02%
O=C(c1cnc(Cl)c(Cl)c1)N1CCN(S(=O)(=O)c2ccc(F)cc2)CC1 | -1.02%
Cc1ccc2nc(SC(C)C(=O)NCc3ccco3)[nH]c2c1 (configuration not stated) | -4.41%
CC(C)(C)NS(=O)(=O)CC12CCC(CC1=O)C2(C)C (configuration not stated) | 3.18%
Fc1ccccc1-c1cc2cc3c(cc2cn1)OCO3 | 7.94%
CCCn1c(SCC(=O)Nc2c(C)cccc2C)nnc1C(C)C | -3.62%
NC(N)=NCCCc1cn(CC(=O)N2CCNCC2)nn1 | 12.4% (active)
CNc1nnc(-c2ccco2)s1 | 15.4% (active)
O=S(=O)(NC1CCCC1)c1ccc(-n2cnnn2)cc1 | 4.29%
COc1ccc(NC(=O)COC(=O)c2ccc(NS(=O)(=O)/C=C/c3ccccc3)cc2)cc1 | -1.75%
O=C(CC1Nc2ccccc2NC1=O)Nc1ccccc1 (configuration not stated) | 17% (active)
CCc1nnc(NC(=O)CSCc2cc(=O)n3cc(C)sc3n2)s1 | -1%
Brc1ccc(-c2nn[nH]n2)cc1 | 8.54%

Compound | activation
COc1ccc(/C=C2/CCCc3ccccc3C2=O)cc1 | -2.8%
CC(C)(C)OC(=O)CNC(=O)c1[nH]cnc1C(=O)N[C@@H](Cc1ccccc1)C(=O)OCc1ccccc1 | 9.43%
CCN1CCN(C(=O)C2CCN(S(=O)(=O)c3cc(Cl)ccc3Cl)CC2)CC1 | 1.91%
Cc1nc(S(=O)(=O)c2ccc(Br)cc2)nc2c1CCC2 | 3.89%
Cc1ccc2nc(-c3ccncc3)cc(C(=O)Nc3ccncc3)c2c1 | 21% (active)
Cc1ccc(-n2c(SCC(=O)NCCC3=CCCCC3)nc3n[nH]c(C)c3c2=N)cc1Cl | 12.6% (active)
Cc1c(-c2ccccc2)n[nH]c1C(=O)N=Nc1c(O)[nH]c2ccccc12 | 12.7% (active)
Cc1c(Cl)c([N+](=O)[O-])nn1Cc1ccc(C(=O)N/N=C\c2cc(Cl)ccc2O)o1 | 13% (active)
O=C(CC1NCCNC1=O)Nc1ccc(Oc2ccccc2)cc1 (configuration not stated) | 1.17%
CC(OC(=O)CCc1nc(=O)c2ccccc2n1C)C(=O)NCc1ccc2c(c1)OCO2 (configuration not stated) | -4.46%
CCOC(=O)C(C)n1cnc2c(nnn2-c2ccc(F)cc2)c1=O (configuration not stated) | 0.23%
O=C(CSc1ccccc1)Nc1cccc(S(=O)(=O)N2CCCCC2)c1 | -8.72%
CCn1c2c(c3ccc(OC)cc31)CCCC2=O | 2.01%
CCCCNC(=O)CSc1nc2n[nH]c(C)c2c(=N)n1-c1cccc(Cl)c1C | -2.98%
O=C(Nc1ccccc1Cl)O/N=C(/c1ccccc1)c1ccccn1 | 12.7% (active)
O=C(NCC(F)(F)F)Nc1nnc(C(F)(F)F)s1 | 4%
CCOC(=O)CC1=CC(=O)Nc2ccccc2N1 | 6.62%
O=C(c1cccnc1)N(c1cc2sc(=O)oc2c2ccccc12)S(=O)(=O)c1ccccc1 | 16.1% (active)
Cc1c(C(=O)OCC(=O)N(CCC#N)c2ccccc2)oc2c1ccc1ccccc12 | 53% (active)
COCCCN1C(=O)c2ccc(C(=O)Nc3ccc(OC)cc3OC)cc2C1=O | -0.44%
O=C(OCC(=O)N1CCCCCC1)c1cnc(Cl)c(Cl)c1 | -5.36%
Cc1cccc(N2CCN(C(C)C(=O)N3CCc4ccccc43)CC2)c1C (configuration not stated) | 7.68%
O=C(Nc1nc(-c2ccco2)c(-c2ccco2)s1)c1ccco1 | 5.45%

From PubChem BioAssay AID504692 (The Scripps Research Institute Molecular Screening Center, 2011)
